Data published in ChEMBL document CHEMBL2218924, “A broad activity screen in support of a chemogenomic map for kinase signalling research and drug discovery” (Biochem J, 2013).

Legend:
[1] = target: T1, Ephrin type-A receptor 3 (Homo sapiens) (UniProt P29320); conditions: at 10 µM
T1 sequence (whole entry): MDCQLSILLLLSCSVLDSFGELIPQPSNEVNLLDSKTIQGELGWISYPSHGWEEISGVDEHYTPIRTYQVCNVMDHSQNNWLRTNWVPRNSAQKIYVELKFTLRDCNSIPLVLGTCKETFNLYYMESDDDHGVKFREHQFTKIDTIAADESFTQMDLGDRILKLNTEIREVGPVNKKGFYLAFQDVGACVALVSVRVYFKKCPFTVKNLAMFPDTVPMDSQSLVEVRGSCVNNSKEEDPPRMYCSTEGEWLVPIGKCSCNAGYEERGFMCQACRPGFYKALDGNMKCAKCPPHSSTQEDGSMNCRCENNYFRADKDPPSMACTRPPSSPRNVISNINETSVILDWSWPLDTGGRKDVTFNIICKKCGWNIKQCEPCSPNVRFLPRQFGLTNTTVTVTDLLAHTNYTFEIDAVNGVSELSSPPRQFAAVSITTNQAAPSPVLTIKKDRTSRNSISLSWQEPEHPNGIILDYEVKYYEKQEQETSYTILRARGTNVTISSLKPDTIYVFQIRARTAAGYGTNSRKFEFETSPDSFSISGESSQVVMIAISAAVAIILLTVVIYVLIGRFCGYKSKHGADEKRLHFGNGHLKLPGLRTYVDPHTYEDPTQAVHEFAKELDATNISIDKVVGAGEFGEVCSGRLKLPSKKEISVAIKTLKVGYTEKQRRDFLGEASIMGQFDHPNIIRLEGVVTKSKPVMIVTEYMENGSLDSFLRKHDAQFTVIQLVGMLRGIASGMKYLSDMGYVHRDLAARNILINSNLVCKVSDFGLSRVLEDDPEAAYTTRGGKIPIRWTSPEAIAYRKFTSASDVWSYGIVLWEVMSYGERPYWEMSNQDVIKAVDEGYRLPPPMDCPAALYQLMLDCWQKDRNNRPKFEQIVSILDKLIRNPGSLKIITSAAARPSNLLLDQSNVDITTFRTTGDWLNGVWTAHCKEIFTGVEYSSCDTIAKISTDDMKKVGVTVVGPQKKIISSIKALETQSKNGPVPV

[2] = target: Ephrin type-A receptor 7 (Homo sapiens) (UniProt Q15375); conditions: at 1 µM
[3] = target: Ephrin type-A receptor 7 (Homo sapiens) (UniProt Q15375); conditions: at 10 µM
[4] = target: T2, Ephrin type-B receptor 1 (Homo sapiens) (UniProt P54762); conditions: at 1 µM
T2 sequence (whole entry): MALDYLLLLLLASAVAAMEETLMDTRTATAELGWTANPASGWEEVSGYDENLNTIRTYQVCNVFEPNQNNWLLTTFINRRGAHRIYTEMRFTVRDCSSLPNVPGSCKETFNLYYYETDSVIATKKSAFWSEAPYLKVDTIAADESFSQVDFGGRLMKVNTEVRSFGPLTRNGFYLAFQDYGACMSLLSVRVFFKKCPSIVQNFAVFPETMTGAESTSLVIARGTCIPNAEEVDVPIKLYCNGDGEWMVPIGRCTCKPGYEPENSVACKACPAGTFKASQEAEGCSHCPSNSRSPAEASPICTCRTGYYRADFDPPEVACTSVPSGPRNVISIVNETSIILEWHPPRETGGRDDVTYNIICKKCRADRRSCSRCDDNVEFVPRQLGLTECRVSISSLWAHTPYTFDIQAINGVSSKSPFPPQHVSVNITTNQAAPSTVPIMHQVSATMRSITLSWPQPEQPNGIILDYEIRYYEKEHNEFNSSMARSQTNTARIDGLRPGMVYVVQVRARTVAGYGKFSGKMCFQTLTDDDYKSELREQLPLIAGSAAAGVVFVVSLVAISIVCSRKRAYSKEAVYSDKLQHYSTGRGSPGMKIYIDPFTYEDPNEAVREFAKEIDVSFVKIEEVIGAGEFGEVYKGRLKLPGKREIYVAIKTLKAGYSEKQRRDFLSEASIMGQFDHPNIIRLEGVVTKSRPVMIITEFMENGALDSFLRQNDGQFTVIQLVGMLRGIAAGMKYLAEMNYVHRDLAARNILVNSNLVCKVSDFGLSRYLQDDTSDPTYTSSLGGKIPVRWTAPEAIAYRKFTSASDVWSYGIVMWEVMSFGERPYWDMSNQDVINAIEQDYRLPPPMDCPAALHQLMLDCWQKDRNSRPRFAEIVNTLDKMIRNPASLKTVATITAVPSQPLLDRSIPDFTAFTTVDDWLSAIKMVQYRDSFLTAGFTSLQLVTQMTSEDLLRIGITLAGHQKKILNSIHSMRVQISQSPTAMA

[5] = target: T2, Ephrin type-B receptor 1 (Homo sapiens); conditions: at 10 µM
[6] = target: T3, Ephrin type-B receptor 3 (Homo sapiens) (UniProt P54753); conditions: at 1 µM
T3 sequence (whole entry): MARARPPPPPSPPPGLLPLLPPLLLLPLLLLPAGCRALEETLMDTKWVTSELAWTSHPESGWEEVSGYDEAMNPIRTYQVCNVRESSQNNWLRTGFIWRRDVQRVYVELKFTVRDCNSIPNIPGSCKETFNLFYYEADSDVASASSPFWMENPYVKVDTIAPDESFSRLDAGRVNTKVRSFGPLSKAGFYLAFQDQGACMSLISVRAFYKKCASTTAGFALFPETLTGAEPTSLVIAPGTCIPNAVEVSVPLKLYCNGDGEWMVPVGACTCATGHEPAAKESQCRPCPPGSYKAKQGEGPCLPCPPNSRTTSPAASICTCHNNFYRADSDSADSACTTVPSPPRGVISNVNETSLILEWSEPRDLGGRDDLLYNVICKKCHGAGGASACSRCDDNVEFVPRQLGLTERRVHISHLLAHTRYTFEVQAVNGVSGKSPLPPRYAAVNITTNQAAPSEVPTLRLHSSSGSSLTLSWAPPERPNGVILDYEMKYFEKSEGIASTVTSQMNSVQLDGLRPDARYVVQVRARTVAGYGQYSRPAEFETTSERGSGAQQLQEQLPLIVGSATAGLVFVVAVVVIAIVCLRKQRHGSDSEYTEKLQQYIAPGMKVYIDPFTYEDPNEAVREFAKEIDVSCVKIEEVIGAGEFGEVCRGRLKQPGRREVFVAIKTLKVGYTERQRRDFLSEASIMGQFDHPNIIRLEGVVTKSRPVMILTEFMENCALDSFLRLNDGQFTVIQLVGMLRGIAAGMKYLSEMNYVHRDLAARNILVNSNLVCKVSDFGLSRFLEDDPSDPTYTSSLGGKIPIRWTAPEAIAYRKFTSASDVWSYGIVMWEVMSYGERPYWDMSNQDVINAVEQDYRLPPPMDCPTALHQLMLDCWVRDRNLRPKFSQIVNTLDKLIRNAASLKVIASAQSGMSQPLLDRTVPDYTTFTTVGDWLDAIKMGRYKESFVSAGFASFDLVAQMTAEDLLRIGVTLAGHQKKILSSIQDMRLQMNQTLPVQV

[7] = target: T3, Ephrin type-B receptor 3 (Homo sapiens); conditions: at 10 µM
[8] = target: T4, Ephrin type-B receptor 4 (Homo sapiens) (UniProt P54760); conditions: at 1 µM
T4 sequence (whole entry): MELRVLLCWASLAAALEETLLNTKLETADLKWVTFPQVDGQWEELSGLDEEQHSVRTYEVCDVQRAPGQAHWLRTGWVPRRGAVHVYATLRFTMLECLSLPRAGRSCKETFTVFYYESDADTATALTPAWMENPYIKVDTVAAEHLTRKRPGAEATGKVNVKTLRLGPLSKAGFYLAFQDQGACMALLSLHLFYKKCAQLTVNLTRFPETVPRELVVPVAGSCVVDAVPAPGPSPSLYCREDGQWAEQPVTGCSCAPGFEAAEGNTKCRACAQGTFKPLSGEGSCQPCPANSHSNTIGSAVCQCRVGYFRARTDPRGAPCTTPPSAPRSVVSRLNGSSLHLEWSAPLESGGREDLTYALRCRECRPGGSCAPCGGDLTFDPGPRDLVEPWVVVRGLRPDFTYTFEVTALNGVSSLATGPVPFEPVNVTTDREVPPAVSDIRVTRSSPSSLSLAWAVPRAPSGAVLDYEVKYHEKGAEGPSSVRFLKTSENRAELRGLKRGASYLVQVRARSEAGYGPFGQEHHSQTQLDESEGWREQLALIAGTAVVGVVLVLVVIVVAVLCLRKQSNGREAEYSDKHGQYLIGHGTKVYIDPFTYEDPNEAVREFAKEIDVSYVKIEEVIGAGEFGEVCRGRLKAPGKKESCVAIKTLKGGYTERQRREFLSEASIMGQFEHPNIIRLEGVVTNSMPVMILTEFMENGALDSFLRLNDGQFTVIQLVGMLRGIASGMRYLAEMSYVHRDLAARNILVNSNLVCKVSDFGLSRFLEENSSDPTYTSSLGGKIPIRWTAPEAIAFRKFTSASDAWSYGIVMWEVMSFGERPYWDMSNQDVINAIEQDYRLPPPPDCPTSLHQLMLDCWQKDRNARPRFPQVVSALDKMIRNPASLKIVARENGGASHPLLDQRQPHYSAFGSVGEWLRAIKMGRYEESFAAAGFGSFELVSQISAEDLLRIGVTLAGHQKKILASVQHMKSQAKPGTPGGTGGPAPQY

[9] = target: T4, Ephrin type-B receptor 4 (Homo sapiens); conditions: at 10 µM
[10] = target: Receptor tyrosine-protein kinase erbB-4 (Homo sapiens) (UniProt Q15303); conditions: at 10 µM
[11] = target: Focal adhesion kinase 1 (Homo sapiens) (UniProt Q05397); conditions: at 1 µM
[12] = target: Ephrin type-A receptor 5 (Homo sapiens) (UniProt P54756); conditions: at 1 µM
[13] = target: Ephrin type-A receptor 5 (Homo sapiens) (UniProt P54756); conditions: at 10 µM
[14] = target: Receptor tyrosine-protein kinase erbB-4 (Homo sapiens) (UniProt Q15303); conditions: at 1 µM

Chain of Ephrin type-A receptor 5 (Homo sapiens) (P54756 whole entry): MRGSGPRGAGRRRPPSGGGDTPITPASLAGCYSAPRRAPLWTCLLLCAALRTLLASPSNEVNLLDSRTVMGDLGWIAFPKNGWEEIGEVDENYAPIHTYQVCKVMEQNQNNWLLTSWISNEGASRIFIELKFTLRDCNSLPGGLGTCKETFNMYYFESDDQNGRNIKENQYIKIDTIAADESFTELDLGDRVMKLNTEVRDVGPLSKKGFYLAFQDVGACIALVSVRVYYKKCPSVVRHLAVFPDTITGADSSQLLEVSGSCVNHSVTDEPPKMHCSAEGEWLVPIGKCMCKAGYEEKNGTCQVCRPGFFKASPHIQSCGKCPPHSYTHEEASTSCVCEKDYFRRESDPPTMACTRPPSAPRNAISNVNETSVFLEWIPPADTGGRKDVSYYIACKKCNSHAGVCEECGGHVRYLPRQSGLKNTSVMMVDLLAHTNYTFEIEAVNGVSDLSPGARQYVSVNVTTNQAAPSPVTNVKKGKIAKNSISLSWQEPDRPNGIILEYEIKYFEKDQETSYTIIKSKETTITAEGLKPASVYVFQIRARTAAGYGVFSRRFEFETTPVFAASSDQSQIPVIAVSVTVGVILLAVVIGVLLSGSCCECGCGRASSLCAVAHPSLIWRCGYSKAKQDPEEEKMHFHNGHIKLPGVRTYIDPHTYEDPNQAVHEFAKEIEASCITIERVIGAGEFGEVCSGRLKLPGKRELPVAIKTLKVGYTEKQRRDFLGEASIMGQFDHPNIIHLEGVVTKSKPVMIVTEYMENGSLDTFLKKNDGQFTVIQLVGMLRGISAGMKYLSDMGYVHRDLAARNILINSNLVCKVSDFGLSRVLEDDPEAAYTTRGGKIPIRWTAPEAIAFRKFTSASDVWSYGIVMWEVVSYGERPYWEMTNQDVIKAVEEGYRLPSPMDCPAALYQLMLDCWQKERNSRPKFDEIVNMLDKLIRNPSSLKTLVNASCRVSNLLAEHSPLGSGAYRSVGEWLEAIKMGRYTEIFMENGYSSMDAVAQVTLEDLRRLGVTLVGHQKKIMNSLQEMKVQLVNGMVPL
Chain of Ephrin type-A receptor 7 (Homo sapiens) (Q15375 28-998 limits assumed): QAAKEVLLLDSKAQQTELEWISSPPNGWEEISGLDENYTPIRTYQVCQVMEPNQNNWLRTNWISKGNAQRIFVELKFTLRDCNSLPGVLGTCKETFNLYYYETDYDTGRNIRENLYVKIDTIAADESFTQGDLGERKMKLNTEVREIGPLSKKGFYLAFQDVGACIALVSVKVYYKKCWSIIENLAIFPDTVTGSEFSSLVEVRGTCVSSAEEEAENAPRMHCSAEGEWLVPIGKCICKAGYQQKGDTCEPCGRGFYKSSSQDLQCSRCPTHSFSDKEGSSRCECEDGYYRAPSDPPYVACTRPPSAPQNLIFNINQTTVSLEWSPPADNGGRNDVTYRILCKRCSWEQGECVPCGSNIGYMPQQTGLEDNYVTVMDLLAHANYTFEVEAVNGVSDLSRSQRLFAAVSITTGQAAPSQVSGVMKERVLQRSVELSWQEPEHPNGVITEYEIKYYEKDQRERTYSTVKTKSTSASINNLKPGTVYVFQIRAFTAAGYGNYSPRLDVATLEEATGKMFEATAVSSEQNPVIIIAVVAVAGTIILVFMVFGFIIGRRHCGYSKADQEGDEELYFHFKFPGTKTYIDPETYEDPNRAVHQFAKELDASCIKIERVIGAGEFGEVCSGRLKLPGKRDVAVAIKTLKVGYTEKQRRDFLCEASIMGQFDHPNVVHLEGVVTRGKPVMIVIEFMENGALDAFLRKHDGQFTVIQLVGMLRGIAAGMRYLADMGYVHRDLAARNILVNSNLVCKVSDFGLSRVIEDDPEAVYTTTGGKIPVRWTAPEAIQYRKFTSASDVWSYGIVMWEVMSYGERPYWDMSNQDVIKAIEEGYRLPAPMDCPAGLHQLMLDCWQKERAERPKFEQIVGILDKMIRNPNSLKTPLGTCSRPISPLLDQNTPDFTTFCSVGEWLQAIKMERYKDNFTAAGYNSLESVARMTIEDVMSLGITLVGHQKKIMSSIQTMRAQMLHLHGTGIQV
Chain of Receptor tyrosine-protein kinase erbB-4 (Homo sapiens) (Q15303 whole entry): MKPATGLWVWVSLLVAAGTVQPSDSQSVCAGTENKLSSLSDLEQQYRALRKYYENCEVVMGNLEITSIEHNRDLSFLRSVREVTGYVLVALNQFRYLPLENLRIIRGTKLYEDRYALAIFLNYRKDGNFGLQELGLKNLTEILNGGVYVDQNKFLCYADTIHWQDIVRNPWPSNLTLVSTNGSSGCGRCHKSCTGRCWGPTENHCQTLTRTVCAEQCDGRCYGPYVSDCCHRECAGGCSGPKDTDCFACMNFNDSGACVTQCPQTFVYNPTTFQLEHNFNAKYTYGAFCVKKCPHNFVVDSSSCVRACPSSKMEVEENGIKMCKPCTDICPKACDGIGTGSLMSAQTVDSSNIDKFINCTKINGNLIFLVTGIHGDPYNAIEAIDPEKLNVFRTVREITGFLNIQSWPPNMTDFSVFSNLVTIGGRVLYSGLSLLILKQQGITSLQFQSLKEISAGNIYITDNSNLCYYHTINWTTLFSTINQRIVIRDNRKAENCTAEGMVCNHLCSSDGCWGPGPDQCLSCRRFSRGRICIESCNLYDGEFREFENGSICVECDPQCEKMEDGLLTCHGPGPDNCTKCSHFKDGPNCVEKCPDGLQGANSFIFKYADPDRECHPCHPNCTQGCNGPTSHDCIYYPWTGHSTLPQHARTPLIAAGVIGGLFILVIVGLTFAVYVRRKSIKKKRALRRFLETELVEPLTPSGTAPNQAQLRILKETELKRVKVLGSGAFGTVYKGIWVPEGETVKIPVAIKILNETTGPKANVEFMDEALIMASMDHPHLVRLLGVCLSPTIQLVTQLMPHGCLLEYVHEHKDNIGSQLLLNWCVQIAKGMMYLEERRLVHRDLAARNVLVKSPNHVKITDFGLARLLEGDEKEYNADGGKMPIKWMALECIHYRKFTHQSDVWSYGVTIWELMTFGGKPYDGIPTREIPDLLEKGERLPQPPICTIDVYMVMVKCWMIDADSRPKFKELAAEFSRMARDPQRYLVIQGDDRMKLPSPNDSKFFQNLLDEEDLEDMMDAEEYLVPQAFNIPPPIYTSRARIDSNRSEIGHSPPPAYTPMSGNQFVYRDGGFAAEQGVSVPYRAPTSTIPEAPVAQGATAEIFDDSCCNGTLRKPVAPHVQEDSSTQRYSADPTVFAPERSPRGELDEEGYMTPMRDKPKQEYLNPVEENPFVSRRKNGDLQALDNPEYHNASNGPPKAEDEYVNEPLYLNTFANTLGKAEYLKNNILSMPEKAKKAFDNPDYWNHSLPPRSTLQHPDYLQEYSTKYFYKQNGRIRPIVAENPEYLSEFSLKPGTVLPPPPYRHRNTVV
Chain of Focal adhesion kinase 1 (Homo sapiens) (Q05397 2-1052 limits assumed): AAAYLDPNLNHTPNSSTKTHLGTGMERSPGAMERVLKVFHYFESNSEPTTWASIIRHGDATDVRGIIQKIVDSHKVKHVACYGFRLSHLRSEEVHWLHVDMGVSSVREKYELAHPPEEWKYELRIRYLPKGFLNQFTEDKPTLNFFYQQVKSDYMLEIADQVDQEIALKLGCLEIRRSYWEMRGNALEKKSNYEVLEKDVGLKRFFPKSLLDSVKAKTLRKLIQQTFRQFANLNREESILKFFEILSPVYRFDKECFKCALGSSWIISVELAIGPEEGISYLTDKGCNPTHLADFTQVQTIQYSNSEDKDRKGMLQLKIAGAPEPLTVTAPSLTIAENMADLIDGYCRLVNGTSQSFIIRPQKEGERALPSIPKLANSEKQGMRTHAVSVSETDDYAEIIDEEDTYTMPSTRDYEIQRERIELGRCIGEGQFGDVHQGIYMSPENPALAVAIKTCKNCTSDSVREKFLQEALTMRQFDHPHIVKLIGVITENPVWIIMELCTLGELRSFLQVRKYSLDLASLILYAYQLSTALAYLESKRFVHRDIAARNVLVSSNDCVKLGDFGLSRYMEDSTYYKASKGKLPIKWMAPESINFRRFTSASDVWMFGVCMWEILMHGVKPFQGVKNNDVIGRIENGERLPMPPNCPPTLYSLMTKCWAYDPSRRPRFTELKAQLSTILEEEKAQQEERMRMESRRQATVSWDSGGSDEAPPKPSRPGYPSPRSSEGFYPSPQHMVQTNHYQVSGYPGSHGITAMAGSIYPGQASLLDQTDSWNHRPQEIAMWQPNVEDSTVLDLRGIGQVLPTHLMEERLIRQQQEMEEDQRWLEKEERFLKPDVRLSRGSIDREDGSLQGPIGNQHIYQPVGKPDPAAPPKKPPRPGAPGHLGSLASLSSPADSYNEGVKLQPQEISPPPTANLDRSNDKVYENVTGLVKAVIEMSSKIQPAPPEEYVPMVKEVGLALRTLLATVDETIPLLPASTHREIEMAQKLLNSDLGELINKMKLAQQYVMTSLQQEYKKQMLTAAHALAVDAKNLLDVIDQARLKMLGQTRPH

| Compound | residual activity [1] [%] | residual activity [2] [%] | residual activity [3] [%] | residual activity [4] [%] | residual activity [5] [%] | residual activity [6] | residual activity [7] [%] | residual activity [8] [%] | residual activity [9] [%] | residual activity [10] [%] | residual activity [11] [%] | residual activity [12] [%] | residual activity [13] [%] | residual activity [14] [%] |
| --- | --- | --- | --- | --- | --- | --- | --- | --- | --- | --- | --- | --- | --- | --- |
| c1ccc(-c2cnc(Nc3ccc(OCCN4CCCC4)cc3)s2)cc1 | 69 | 104 | 76 | 104 | 65 | 112% (inactive) | 120 | 109 | 64 | 61 | 132 | – | – | – |
| O=C1Nc2ccccc2/C1=C\c1c(Cl)[nH]c2ccccc12 | – | – | – | – | – | – | – | 117 | 134 | – | – | 118 | – | – |
| COc1ccc(Cl)cc1NC(=O)Nc1cc(C)nc2ccccc12 | – | 83 | 56 | 88 | 68 | – | – | 96 | 100 | 80 | 127 | 97 | 86 | 96 |
